# Values joined by “and” are separate entries in the source; they are usually repeats but may differ in a detail not shown here. Equal values may be shown once. Inconclusive results are not listed. A call without a number means that no potency is given here. Some structures have more than one record in an assay (separate samples or runs), and their calls can disagree. Active and inactive are the calls of the source. Unless noted, calls follow the shape of the dose curve; as a rule, active = well fitted curve in the direction sought with a large enough effect in the repeat runs; inconclusive = weak or mixed curves; inactive = no such curve, though single readings can be large; an effect the other way counts as inactive or inconclusive.
# What was measured:
# [1] = qHTS assay to identify small molecule agonists of the androgen receptor (AR) signaling pathway in the presence of an antagonist - cell viability counter screen (AID 1259379); also: nearly all actives have a fitted effect of over 25% in size; also: potency is read from the fitted curve at half-maximal effect
# Summary of the method: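 Viability counter screen: CellTiter-Fluor fluorescence, measured in the same wells as the luciferase read-out. MDA-kb2 cells, 3,000/well, with nilutamide at 3.0uM final and compounds at 15 concentrations, 16 hr at 37C, 0% CO2.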
# [2] = qHTS assay to identify small molecule agonists of the estrogen receptor beta (ER-beta) signaling pathway - cell viability counter screen (AID 1259380); also: nearly all actives have a fitted effect of over 30% in size; also: potency is read from the fitted curve at half-maximal effect
# Summary of the method: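 Luminescence read-out (CellTiter-Glo, 30 min, room temp) taken in the same wells as the beta-lactamase reporter assay; ER-beta-UAS-bla HEK293T cells exposed to DMSO-dissolved compounds for 16 hr at 37C in 2% charcoal-stripped FBS medium.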
# [3] = qHTS assay to identify small molecule antagonists of the estrogen receptor beta (ER-beta) signaling pathway - cell viability counter screen (AID 1259382);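 also: HEK293T cells carrying ER-beta-UAS-bla reporter stimulated with estradiol; series mostly up to about 92 µM; nearly all actives have a fitted effect of over 55% in size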
# Summary of the method: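 Luminescent ATP read-out (CellTiter-Glo, 30 min, RT) taken in the same wells as the bla reporter assay. HEK293T ER-beta-UAS-bla cells in 2% charcoal-stripped FBS were exposed to compounds with 1nM E2 for 16 hr at 37C.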
# [4] = qHTS assay to identify small molecule agonists or antagonists of the thyroid stimulating hormone receptor (TSHR) signaling pathway - wild type cell line counter screen (AID 1259384; calls by dose curve)
# Summary of the method: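 Counter screen in untransfected Hek293: compounds (15-point titration, triplicate) plus phosphodiesterase inhibitor Ro20-1724 added after 18 h plating; 30 min RT. Intracellular cAMP via competitive d2/cryptate immunoassay, 1 h incubation.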
# [5] = target: Thyrotropin receptor (Homo sapiens) (UniProt P16473); test: qHTS assay to identify small molecule antagonists of the thyroid stimulating hormone receptor (TSHR) signaling pathway (AID 1259385; calls by dose curve; also: nearly all actives have a fitted effect of over 20% in size)
# Thyrotropin receptor (Homo sapiens), sequence (P16473 whole entry, looked up): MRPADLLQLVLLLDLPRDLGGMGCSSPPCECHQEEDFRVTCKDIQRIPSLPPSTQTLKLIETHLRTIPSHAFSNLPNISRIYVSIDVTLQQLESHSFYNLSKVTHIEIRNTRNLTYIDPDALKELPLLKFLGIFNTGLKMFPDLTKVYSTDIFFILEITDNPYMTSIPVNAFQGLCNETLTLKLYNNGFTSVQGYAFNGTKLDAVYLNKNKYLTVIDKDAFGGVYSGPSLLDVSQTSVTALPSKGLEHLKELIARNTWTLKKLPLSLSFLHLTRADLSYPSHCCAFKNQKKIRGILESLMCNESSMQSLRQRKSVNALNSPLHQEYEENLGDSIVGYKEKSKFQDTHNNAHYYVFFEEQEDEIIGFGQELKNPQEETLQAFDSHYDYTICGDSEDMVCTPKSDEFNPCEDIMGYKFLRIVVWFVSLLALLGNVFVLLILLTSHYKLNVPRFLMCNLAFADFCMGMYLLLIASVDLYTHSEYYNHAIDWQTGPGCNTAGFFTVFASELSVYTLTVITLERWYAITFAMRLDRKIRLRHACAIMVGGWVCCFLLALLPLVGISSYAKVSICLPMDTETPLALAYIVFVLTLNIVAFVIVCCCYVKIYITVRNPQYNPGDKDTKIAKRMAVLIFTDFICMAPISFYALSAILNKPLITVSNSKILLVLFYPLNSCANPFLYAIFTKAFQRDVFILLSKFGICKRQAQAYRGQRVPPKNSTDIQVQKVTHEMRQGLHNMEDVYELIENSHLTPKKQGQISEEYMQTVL
# Summary of the method: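 Antagonist mode: compound-treated TSHR-expressing HEK293 cells were stimulated with 1.5 ng/mL TSH (final) in presence of Ro20-1724 for 30 min at RT. HTRF cAMP detection after 1 h; each compound tested at 15 concentrations, triplicate.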
# [6] = qHTS assay to identify small molecule agonists of the estrogen receptor alpha (ER-alpha) signaling pathway in the presence of an antagonist - cell viability counter screen (AID 1259386);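 also: series mostly up to about 92 µM; cells exposed to compounds for 22 h at 37 °C before the viability read; nearly all actives have a fitted effect of over 30% in size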
# Summary of the method: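 Read-out: CellTiter-Fluor fluorescence after 1hr reagent incubation, measured in the same wells as the luciferase readout. VM7Luc4E2 cells were exposed to 15 compound concentrations with 10.0nM ICI-182,780 for 22hr at 37C.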
# [7] = target: Progesterone receptor (Homo sapiens) (UniProt P06401); test: qHTS assay to identify small molecule agonists of the progesterone receptor (PR) signaling pathway (AID 1346784; calls by dose curve; also: nearly all actives have a fitted effect of over 30% in size; also: potency is read from the fitted curve at half-maximal effect)
# Progesterone receptor (Homo sapiens), sequence (P06401 whole entry, looked up): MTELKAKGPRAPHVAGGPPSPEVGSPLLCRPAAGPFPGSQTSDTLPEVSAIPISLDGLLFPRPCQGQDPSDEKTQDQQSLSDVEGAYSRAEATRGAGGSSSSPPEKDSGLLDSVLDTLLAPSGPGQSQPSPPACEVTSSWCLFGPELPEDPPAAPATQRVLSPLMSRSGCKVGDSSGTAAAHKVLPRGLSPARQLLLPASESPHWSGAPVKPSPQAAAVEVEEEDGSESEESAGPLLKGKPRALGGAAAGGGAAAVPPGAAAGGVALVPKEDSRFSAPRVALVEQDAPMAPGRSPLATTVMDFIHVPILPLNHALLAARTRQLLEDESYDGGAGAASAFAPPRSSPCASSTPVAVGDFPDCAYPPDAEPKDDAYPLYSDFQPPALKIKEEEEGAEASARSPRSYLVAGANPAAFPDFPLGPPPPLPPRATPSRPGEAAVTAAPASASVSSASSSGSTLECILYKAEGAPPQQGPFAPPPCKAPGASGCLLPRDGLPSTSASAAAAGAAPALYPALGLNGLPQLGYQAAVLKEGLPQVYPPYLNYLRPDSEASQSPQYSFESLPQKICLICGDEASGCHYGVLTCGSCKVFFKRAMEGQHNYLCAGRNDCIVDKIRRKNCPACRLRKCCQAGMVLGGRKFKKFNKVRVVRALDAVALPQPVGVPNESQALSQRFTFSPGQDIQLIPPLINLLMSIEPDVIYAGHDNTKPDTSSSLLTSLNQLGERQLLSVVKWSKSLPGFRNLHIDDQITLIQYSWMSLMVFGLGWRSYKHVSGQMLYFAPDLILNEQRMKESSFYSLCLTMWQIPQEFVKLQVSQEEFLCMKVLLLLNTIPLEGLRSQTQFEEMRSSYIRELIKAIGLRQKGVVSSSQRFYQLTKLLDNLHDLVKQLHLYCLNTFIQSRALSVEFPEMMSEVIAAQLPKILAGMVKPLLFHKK
# Summary of the method: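 Seed PR-UAS-bla HEK 293T cells (2% charcoal-stripped FBS), incubate 6 hr at 37C; add compounds in DMSO, 16 hr at 37C; add LiveBLAzer B/G substrate, 2 hr RT; read fluorescence intensity.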
# [8] = target: Progesterone receptor (Homo sapiens) (UniProt P06401); test: qHTS assay to identify small molecule antagonists of the progesterone receptor (PR) signaling pathway (AID 1346795; active = well fitted inhibition curve with a large enough effect in the signal ratio in the repeat runs, not every such curve was filed as active; the % refers to the signal ratio; also: potency is read from the fitted curve at half-maximal effect)
# Summary of the method: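 Screening used a GripTite HEK293T line with PR-responsive UAS-beta-lactamase. Cells were challenged with compound in the presence of 1 nM R5020 final for 16 hr at 37C; B/G FRET substrate, 2 hr room temperature, fluorescence.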
Structure (SMILES),Potency [1],Potency [2],Potency [3],outcome [4],Potency [5],Potency [6],Potency [7],Potency [8],activation [7]
CC1=CC(=O)NS(=O)(=O)O1,inactive,inactive,inactive,inactive,inactive,inactive,inactive,inactive,–
Cc1occc(=O)c1O,inactive,inactive,inactive,inactive,inactive,inactive,inactive,inactive,–
O=c1[nH]c(=O)n([C@H]2CCCO2)cc1F,inactive,inactive,inactive,inactive,inactive,inactive,inactive,inactive,–
N[C@@H](Cc1cc(I)c(Oc2cc(I)c(O)c(I)c2)c(I)c1)C(=O)O,inactive,inactive,inactive,inactive,inactive,inactive,inactive,inactive,–
O=C(O)[C@H](O)[C@@H](O)[C@H](O)[C@H](O)CO,inactive,inactive,inactive,–,–,inactive,2.43 µM (active),inactive,-0.268% [at 3.27 µM] (inactive)
O=C(Oc1ccccc1)c1ccccc1,inactive,inactive,inactive,inactive,inactive,inactive,inactive,inactive,–
CSCCC=O,inactive,inactive,inactive,–,–,inactive,inactive,inactive,–
CC(=O)CC(=O)Nc1ccccc1,inactive,inactive,inactive,inactive,inactive,inactive,inactive,inactive,–
O=c1[nH]nnc2ccccc12,inactive,inactive,inactive,inactive,inactive,inactive,inactive,inactive,–
CC(C)CC(=O)CC(C)C,inactive,inactive,inactive,–,–,inactive,inactive,inactive,–
O=C(O)c1ccc(C(=O)O)cc1,inactive,inactive,inactive,inactive,inactive,inactive,inactive,inactive,–
CC(C)(C)[C@@H](O)[C@@H](Cc1ccc(Cl)cc1)n1cncn1,inactive,inactive,inactive,inactive,inactive,inactive,inactive,48.2 µM (active),–
CCCCOC(=O)COc1ccc(Cl)cc1Cl,inactive,inactive,inactive,inactive,inactive,inactive,inactive,inactive,–
C=C(C)C(=O)OCCOCCOCCOC(=O)C(=C)C,inactive,inactive,inactive,inactive,inactive,inactive,inactive,inactive,–
Oc1cccc2ccccc12,inactive,inactive,inactive,inactive,inactive,inactive,inactive,28 µM (active) and 43.3 µM (active),–
COCCCOc1ccnc(CS(=O)c2nc3ccccc3[nH]2)c1C (stereo not drawn),48.4 µM (active) and inactive,inactive,inactive,inactive,inactive,inactive,inactive,60.9 µM (active) and inactive,–
CCCCCCCCCCCCc1ccccc1,inactive,inactive,inactive,inactive,inactive,inactive,inactive,inactive,–
C[C@H]1C[C@H]2[C@@H]3CCC4=CC(=O)C=C[C@]4(C)[C@@]3(F)[C@@H](O)C[C@]2(C)[C@@]1(O)C(=O)CO,inactive,inactive,inactive,–,–,inactive,11.9 µM (active),–,–
CCC(O)OCCCOC (stereo not drawn),inactive,inactive,inactive,inactive,inactive,inactive,inactive,inactive,–
CCCCCCCCCCCCCCCO,inactive,inactive,inactive,inactive,inactive,inactive,inactive,inactive,–
Nc1ccccc1[N+](=O)[O-],inactive,inactive,inactive,inactive,–,inactive,inactive,inactive,–
CCCCCC(N)=O,inactive,inactive,inactive,inactive,inactive,inactive,inactive,inactive,–
CCCC(C)=O,inactive,inactive,inactive,–,–,inactive,inactive,inactive,–
ON=C1CCCCC1,inactive,inactive,inactive,inactive,inactive,inactive,inactive,inactive,–
CN(C)CCC(c1ccc(Cl)cc1)c1ccccn1 (stereo not drawn),inactive,48.7 µM (active),–,inactive,inactive,inactive,inactive,inactive,–
CC1CCC2CC1C2(C)C (stereo not drawn),inactive,inactive,inactive,inactive,inactive,inactive,inactive,inactive,–
OCC(CO)(CBr)CBr,inactive,inactive,inactive,inactive,inactive,inactive,inactive,inactive,–
Cc1ccc(S(N)(=O)=O)cc1,inactive,inactive,inactive,inactive,inactive,inactive,inactive,inactive,–
Cc1cccnc1,inactive,inactive,inactive,inactive,inactive,inactive,inactive,inactive,–
CCCCCC/C(C=O)=C\c1ccccc1,inactive,inactive,inactive,inactive,inactive,inactive,inactive,inactive,–

# — PubChem BioAssay (Tox21)
